Results as given in publication PMC12136788.
Numbering of substitutions follows the chain as printed. The full ranking holds about 24,000 sequences; the median of “enrichment r” is about 0.99, and the highest 2% start at about 3.7. What follows is part of a selection rich in the highest values, with near analogues and random picks from the rest.

T1: UNK ZnF1-3 (human, UniProt Q9C0B0 31-174)
T1 sequence: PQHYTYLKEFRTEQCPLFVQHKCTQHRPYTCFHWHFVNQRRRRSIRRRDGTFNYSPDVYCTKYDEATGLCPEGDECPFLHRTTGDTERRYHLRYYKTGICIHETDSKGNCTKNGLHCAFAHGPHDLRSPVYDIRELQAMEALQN

B1: chr3:8561242:8561243:+_ENSMUSG00000027500_ENSMUST00000029002|mus_hu|FALSE|FALSE (ssRNA)
RNA: GGGAGUUCUACAGUCCGACGAUCAACAACCAGCUCACAGUUUCCAAGUGGAAAAAUAUUCAGUAGCAUCAUGUACUUGUACUAUAGGUAAGAGCUUAAAAUGAACAUCAUCAAUCAUGGCAUCCACAAAUAAGCCACCUGACACAACAGAGGAUUGAGCAUCA
B2: chr16:45382771:45382772:-_ENSMUSG00000022661_ENSMUST00000163230|mus_mus|mus_mus_mus_hu_True|38_98 (ssRNA)
RNA: GGGAGUUCUACAGUCCGACGAUCCUGGGUCAUGUUAUGGGCCCAAUGGACAGGGAGGGCAUGCUUCUCAAAAAAUGUGAGCUAUUGUCUAAGACUAACAAUAUUGCUCUAGCUAUAAAAAUAAGUUAAAUGAAUAAGUUAAGACAACAGAGGAUUGAGCAUCA
B3: chr7:149068622:149068623:-_ENSMUSG00000025139_ENSMUST00000001950|mus_hu|mus_mus_mus_hu_False|68_108 (ssRNA)
RNA: GGGAGUUCUACAGUCCGACGAUCGUGCAGGUACUGAGUGUGGCUUGUGGUCUGUCCUGGGUUAGAGCUGCUGGUAACACGGAACAUACCAUCUAGAACGUUCCAGUCCCGCCUGACACCUUCAUUCCCAAUGGAGAAGAAAUCCAACAGAGGAUUGAGCAUCA
B4: chr2:5814250:5814251:-_ENSMUSG00000025816_ENSMUST00000102981|mus_hu|mus_mus_mus_hu_True|58_58 (ssRNA)
RNA: GGGAGUUCUACAGUCCGACGAUCUUCCUUUCCGGUUUCUGAAUUUCUGGUAGAACUGCACAGAAUGGUUUGAUAACUUCUAAAAACUUGAUGCCCAUGGCUGCUGCUGGGGAGGCCCAGGGGGAAACCGCGGCCUCGGCGCUGCAACAGAGGAUUGAGCAUCA
B5: 97007495_97007615_238_CDS_ENSG00000121152_ENST00000240423|human|control|control (ssRNA)
RNA: GGGAGUUCUACAGUCCGACGAUCCAAUAAGCGAGGUGAGUCAGUGCUGAACUGCAGAUCAAAGACCCUCGAGCGCCUCCGCUGCAGCCGCUCCUUCUCAUCGUCAUUCUGAGGAAAGUCUUCGAGGACUGGGGUGCCAGGAAUCAACAGAGGAUUGAGCAUCA
B6: 96635784_96638769_164_5pUTR_ENSMUSG00000020876_ENSMUST00000107661|mouse|control|control (ssRNA)
RNA: GGGAGUUCUACAGUCCGACGAUCCCACAAGCCCAUGGGAAGGGCACAUAGGUGUUCGAGGAAGCUCUUCCGCCUGACAGAAAACCUGUCCCGUCCAUCAAGCAGCUGUUCUCAUUUUUCAGUCGGUAACCCACUCCUUUCACCCAACAGAGGAUUGAGCAUCA
B7: chr12:39756943:39756944:-_ENSG00000139116_ENST00000544797|hu_mus|hu_hu_hu_mus_False|28_68 (ssRNA)
RNA: GGGAGUUCUACAGUCCGACGAUCGGUUUGGCUGUUACCCCCAAGGGAAUCCUGCAAGAGUCUUGUCAGCUUGGAAUCUCUGUAAGGGACAUGGGUGGCUCUCUUGCUCUUGUCUCCCAAGGCGCUGAUUACAUUCCCAAGAGCCAACAGAGGAUUGAGCAUCA
B8: chr19:16212804:16212805:+_ENSG00000167460_ENST00000300933|hu_mus|hu_hu_hu_mus_False|38_98 (ssRNA)
RNA: GGGAGUUCUACAGUCCGACGAUCAACAAUUCUGGAGAAGAACAUCAAUGUAACAUGGAACAGCAUUAAAGCUCAGUCAGAAGGCACAUGGGCAACAAUGACUAUUUCAGCAUUCUCGCUUGGAAUGCUUAAAGACAAUCUGUUCAACAGAGGAUUGAGCAUCA
B9: chr16:45382771:45382772:-_ENSMUSG00000022661_ENSMUST00000163230|mus_mus|mus_mus_mus_hu_True|38_78 (ssRNA)
RNA: B2 RNA with G38A, G39A, C41A, C43A, G57A, C66U
B10: chr4:76721835:76721836:+_ENSG00000138768_ENST00000264904|hu_mus|hu_hu_hu_mus_True|8_28 (ssRNA)
RNA: GGGAGUUCUACAGUCCGACGAUCGUUUGGCUGGGGUUUCUGAGACGCUCUGGAAUAUAACUCAUGUUUGCUAAUAAAUCCUAGUUUCUCUAUGAAAUUCUCUUUGCAAUCCUCUUCCUCUAUUAGUGUUUUAGCUUUCUCUUUCAACAGAGGAUUGAGCAUCA
B11: chr16:45382771:45382772:-_ENSMUSG00000022661_ENSMUST00000163230|mus_mus|mus_mus_mus_hu_True|18_38 (ssRNA)
RNA: B2 RNA with G38A, G39A, C41A, C43A, A117U, U121A, A123U, G124A, U125A, U126G
B12: chr16:45382771:45382772:-_ENSMUSG00000022661_ENSMUST00000163230|mus_mus|mus_mus_mus_hu_True|38_38 (ssRNA)
RNA: B2 RNA with G38A, G39A, C41A, C43A
B13: chr16:45382771:45382772:-_ENSMUSG00000022661_ENSMUST00000163230|mus_mus|mus_mus_mus_hu_True|38_48 (ssRNA)
RNA: B2 RNA with G38A, G39A, C41A, C43A, U87A
B14: chr4:76721835:76721836:+_ENSG00000138768_ENST00000264904|hu_mus|hu_hu_hu_mus_True|18_28 (ssRNA)
RNA: GGGAGUUCUACAGUCCGACGAUCGUUUGGCUGGGGUUUCUGAGACGCUCUGGAAUAUAACUCAUGUUUGCUAAUAAAUCCUAGUUUCUCUAUGAAAUUCUCUUUGCAAUCCUCUUCUCAAUCAGUUUGCUUUAGUUUCUCUUUCAACAGAGGAUUGAGCAUCA

The binders below were run against T1, UNK ZnF1-3 (assay: nsRBNS (natural sequence RNA bind-n-seq); RBNS binding buffer (assumed for nsRBNS): 25 mM Tris pH 7.5, 150 mM KCl, 3 mM MgCl2, 0.01% Triton X-100, 500 ug/ml BSA, 20 U/ml SUPERase-In, 4 C; UNK is unkempt and MSI1 is Musashi-1; names of the RNAs are library labels; protein concentration not given here; high values mean tight binding).
Binder B1 has a binding signal of 1.49 enrichment R.
B2 gave a binding signal of 11.2 enrichment R.
B3 was tested, and the binding signal was 0.783 enrichment R.
B4 gave a binding signal of 1.21 enrichment R.
B5 was tested, and the binding signal was 1.1 enrichment R.
B6 showed a binding signal of 1.14 enrichment R.
B7 gave a binding signal of 0.792 enrichment R.
For B8, the binding signal was 1.15 enrichment R.
With B9 the binding signal was 13.9 enrichment R.
Work on B10 yielded a binding signal of 0.588 enrichment R.
B11 was tested, and the binding signal was 10.5 enrichment R.
B12 was tested, and the binding signal was 16.7 enrichment R.
Binder B13 has a binding signal of 8.11 enrichment R.
Work on B14 yielded a binding signal of 0.475 enrichment R.
